The list is not random: actives were taken first. Their share in the collection is about 3.2%.
FMDV inh = antivirals against foot and mouth disease virus; FMDV antiviral cell-based qHTS; AID 1159524; actives 1.2% (n = 410,000); Potency, µM (series often up to 57.9 µM), without a hit: at the highest dose activity change, negative = inhibition, usual class: inhibitors; calls by dose curve; tested in HEK293T cells; further: read-out not given here; nearly all actives have a fitted effect of over 45% in size
MARV entry inh = Marburg virus entry inhibition | Potency, µM (titrated, usually from 37.8 µM), for the others: at the highest dose activity change, negative = inhibition, actives largely listed as inhibitors | Marburg virus pseudotyped entry inhibition, cell reporter | AID 540276 | actives 1.8% (n = 300,000); calls by dose curve; tested in HEK293 cells
Lassa entry inh = Lassa virus entry inhibition; Potency, µM (titrated, usually from 37.9 µM), for the others: top-dose activity change, negative = inhibition, actives largely listed as inhibitors; actives 1.2% (n = 300,000); Lassa virus pseudotype entry inhibition, cell reporter; AID 540256; calls by dose curve; tested in HEK293 cells; further: nearly all actives have a fitted effect of over 50% in size
Vaccinia mCherry = vaccinia inhibition (mCherry reporter); Vaccinia virus mCherry reporter infection, fluorescence; Potency, µM (highest dose often 36.5 µM), inactives show at the top dose activity change, negative = inhibition, most hits filed as inhibitors; actives 0.63% (n = 310,000); AID 720579; calls by dose curve; tested in A549 cells; further: nearly all actives have a fitted effect of over 35% in size
VACV Venus inh = inhibitors of vaccinia virus (Venus reporter); Vaccinia virus Venus reporter expression, fluorescence; actives 0.46% (n = 330,000); Potency, µM (top dose mostly 36.5 µM), inactives show top-dose activity change, negative = inhibition, most hits filed as inhibitors; calls by dose curve; tested in A549 cells; further: nearly all actives have a fitted effect of over 30% in size
* marks the source's active call; other numbers are inactive results; [ ] = another dose, or the depositor's remark. On the % scale 0 is the no-effect control and ±100 the full control effect; potency means the concentration at half of the fitted maximal effect.

O=C(Nc1ccccc1O)c1c(O)c2c([nH]c1=O)CCCC2 was read as FMDV inh -16%, MARV entry inh inconclusive, Lassa entry inh inconclusive, Vaccinia mCherry 18µM* and VACV Venus inh inconclusive.
`NC1=NC(=O)/C(=C/c2cn(Cc3ccccc3)c3ccccc23)S1` gave FMDV inh 0%, MARV entry inh 7%, Lassa entry inh inconclusive, Vaccinia mCherry inconclusive and VACV Venus inh inconclusive.
O=c1cc(COc2ccccc2Cl)nc2scc(-c3ccccc3)n12 was read as FMDV inh -14%, MARV entry inh inconclusive, Lassa entry inh 2%[46.1 µM], Vaccinia mCherry -12% and VACV Venus inh -15%.
`O=C(Nc1cccc([N+](=O)[O-])c1)c1ccc2ccccc2c1O` gave FMDV inh 8%, MARV entry inh inconclusive, Lassa entry inh inconclusive, Vaccinia mCherry 10µM* and VACV Venus inh inconclusive.
CC#CCN1c2ccccc2[C@]23CCC(=O)N(CCCOC(C)C)C2=NC(C(=O)OC)=C(C(=O)OC)[C@H]13 was read as MARV entry inh -12%[14.2 µM].
For NC(=O)c1csc(C2OC(CO)C(O)C2O)n1 (stereo not given) the results were FMDV inh -23%, Vaccinia mCherry -5% and VACV Venus inh -6%.
CC(=O)NC(Cc1c(F)c(F)c(F)c(F)c1F)C(=O)NCC(N)C(=O)c1ccccc1 (stereo not given) was read as Vaccinia mCherry -2% and VACV Venus inh -14%.
Screening COc1ccc(CCC(=O)N/N=C/c2ccc3c(c2)OCO3)cc1 returned FMDV inh 41%, MARV entry inh 8%, Lassa entry inh 0.1µM*, Vaccinia mCherry -21% and VACV Venus inh -14%.
O=C(Nc1ccc(S(=O)(=O)N2CCCC2)cc1)C1CC(=O)N(c2ccc(F)cc2)C1 (stereo not given) was read as FMDV inh -9%, MARV entry inh -3%[46.1 µM], Lassa entry inh inconclusive, Vaccinia mCherry -8% and VACV Venus inh -2%.
`Cc1cccc(NC(=O)c2ccc(S(=O)(=O)N3CCCCC3)cc2)n1` gave FMDV inh -13%, Vaccinia mCherry -15% and VACV Venus inh -18%.
`CCC(OC(=O)c1ccc(S(C)(=O)=O)c([N+](=O)[O-])c1)C(=O)NC1C2CC3CC(C2)CC1C3` (stereo not given) gave FMDV inh 40µM*.
Screening CC(C)(C)c1ccc(S(=O)(=O)N2CCN(C(=O)C3CCC3)CC2)cc1 returned FMDV inh inconclusive, MARV entry inh 4.5µM*, Lassa entry inh inconclusive, Vaccinia mCherry inactive and VACV Venus inh -13%.
O=C(CCn1cnc2ccccc21)N/N=C/C=C/c1ccccc1 was read as FMDV inh -20%, MARV entry inh inconclusive, Lassa entry inh -8%[46.1 µM], Vaccinia mCherry inactive and VACV Venus inh -13%.
Cn1c(SCC(=O)N2CCN(c3ccccc3)CC2)nnc1-c1cc2ccccc2o1 was read as FMDV inh 3.5µM*, MARV entry inh inconclusive and Lassa entry inh -20%.
For CCOC(=O)c1ccc(NCCc2ccc(OC)c(OC)c2)c(N)c1 the results were FMDV inh 0%, MARV entry inh 5%, Lassa entry inh inconclusive, Vaccinia mCherry -2% and VACV Venus inh -5%.
CC(=O)c1ccc(NC(=O)COC(=O)CCC2CCCC2)cc1 was read as FMDV inh 15%, MARV entry inh inconclusive, Lassa entry inh 3%[46.1 µM], Vaccinia mCherry inconclusive and VACV Venus inh -7%.
`Cc1sc2ncn(CCn3cnc4sc(C)c(C)c4c3=O)c(=O)c2c1C` gave FMDV inh 20µM*, MARV entry inh inconclusive, Lassa entry inh -15% and VACV Venus inh -15%.
Screening CN(C)S(=O)(=O)c1ccc(-c2csc(N/N=C/c3ccco3)n2)cc1 returned FMDV inh 6.3µM*, MARV entry inh inconclusive, Lassa entry inh 8.9µM*, Vaccinia mCherry inconclusive and VACV Venus inh -18%.
For COc1ccc(OC)c(N/C=C/C(=O)c2ccccc2)c1 the results were FMDV inh 6.3µM*, MARV entry inh 1µM*, Lassa entry inh inconclusive, Vaccinia mCherry -11% and VACV Venus inh -9%.
`CN1C2CCC1CC(OC(c1ccccc1)c1ccccc1N)C2` (stereo not given) gave FMDV inh -21%, MARV entry inh 18µM*, Lassa entry inh inconclusive, Vaccinia mCherry -5% and VACV Venus inh -4%.
`CCCCc1ccc(NC(=O)CSc2nc(=O)n(CCN(C)C)c3c2CCC3)cc1` gave FMDV inh 2%, MARV entry inh inconclusive, Lassa entry inh inconclusive, Vaccinia mCherry 28µM* and VACV Venus inh 14µM*.
For O=S(=O)(c1ccc(Cl)c(Cl)c1)c1snnc1-c1ccccc1 the results were FMDV inh inconclusive, MARV entry inh 5µM*, Lassa entry inh 7.1µM* and VACV Venus inh inconclusive.
CCOC(=O)c1sc(N(Cc2ccccc2)C(=O)CCl)nc1C was read as FMDV inh inconclusive, MARV entry inh inconclusive, Lassa entry inh 18µM*, Vaccinia mCherry -21% and VACV Venus inh -12%.
`Cc1ccc(-n2cc(CN3CCNC(=O)CC3)c(-c3ccc(F)cc3)n2)cc1` gave FMDV inh 6%, MARV entry inh -22%[46.1 µM], Lassa entry inh 3%, Vaccinia mCherry inconclusive and VACV Venus inh -14%.
Screening CCOc1ccccc1CNc1ncnc2ccc(-c3c(C)noc3C)cc12 returned FMDV inh 32µM*.
For COc1cc2ncnc(NCCc3ccccc3)c2cc1OC the results were FMDV inh 20µM*.
For COCCCN1CCN(C2Cc3ccccc3Sc3ccc(Cl)cc32)CC1 (stereo not given) the results were FMDV inh -9%, MARV entry inh inconclusive, Lassa entry inh inconclusive, Vaccinia mCherry inconclusive and VACV Venus inh inconclusive.
Screening CC(=O)[C@]1(O)Cc2c(O)c3c(c(O)c2[C@@H](O[C@H]2C[C@H](N)[C@H](O)[C@H](C)O2)C1)C(=O)c1c(O)cccc1C3=O returned MARV entry inh 0.056µM* and Lassa entry inh 0.16µM*.
`COc1ccc([C@H]2CC(=O)c3sc(N)nc3C2)cc1` gave MARV entry inh -2%[46.1 µM].
COc1ccc(N2CCN(c3ncnc4scc(-c5ccc(F)cc5)c34)CC2)cc1 was read as FMDV inh 28µM*, MARV entry inh inconclusive, Lassa entry inh -11%, Vaccinia mCherry inactive and VACV Venus inh -24%.
Screening COc1ccc(N2CCN(C(=O)CSc3n[nH]c(-c4ccccc4Cl)n3)CC2)cc1 returned FMDV inh -14%, Lassa entry inh 23%[46.1 µM], Vaccinia mCherry -11% and VACV Venus inh -12%.

Compound activity: PubChem, National Center for Advancing Translational Sciences (NCATS)
